Screening data from PubChem.
Only some compounds are listed: those with a hit (about 10% of all), similar ones and a draw of the others.
SW480 rerep = A quantitative high throughput screen for small molecules that induce DNA re-replication in SW480 colon adenocarcinoma cells; SW480 DNA re-replication, Hoechst DNA content imaging, 48 h; Potency, µM (doses to about 46.1 µM), usual class: activators; actives 1.8% (n = 340,000); AID 624297, 2012; note: nearly all actives have a fitted effect of over 55% in size
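First, 250 cells per well were seeded. Next, compound or vehicle (23 nL) was pinned in, plates sat 48 hr at 37 C. Finally Hoechst was added for 40 min before fluorescence scanning.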
RORgamma inh = qHTS for inhibitors of ROR gamma transcriptional activity; AID 2551, 2010; Drosophila S2 Gal4-RORgamma UAS-luciferase reporter, 20 h; actives 5.4% (n = 310,000); Potency, µM (series often up to 53.6 µM), usual class: inhibitors; note: nearly all actives have a fitted effect of over 60% in size
Target sequence (P51450 whole entry, looked up, the tested form may be a part): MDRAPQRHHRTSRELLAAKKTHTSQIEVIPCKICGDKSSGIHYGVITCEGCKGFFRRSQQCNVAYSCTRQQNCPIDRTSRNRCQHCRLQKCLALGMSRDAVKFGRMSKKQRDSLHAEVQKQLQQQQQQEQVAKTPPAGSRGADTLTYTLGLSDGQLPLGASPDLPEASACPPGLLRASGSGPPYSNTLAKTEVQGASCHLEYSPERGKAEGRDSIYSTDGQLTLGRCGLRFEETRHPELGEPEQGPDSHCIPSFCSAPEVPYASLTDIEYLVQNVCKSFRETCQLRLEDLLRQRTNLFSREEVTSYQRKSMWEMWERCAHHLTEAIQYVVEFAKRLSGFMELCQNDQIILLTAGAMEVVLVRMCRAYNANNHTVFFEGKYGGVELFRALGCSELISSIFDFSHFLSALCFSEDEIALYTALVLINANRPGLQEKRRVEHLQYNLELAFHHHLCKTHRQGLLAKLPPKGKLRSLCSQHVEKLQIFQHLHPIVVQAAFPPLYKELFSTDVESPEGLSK
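ROR gamma transcriptional activity was tracked as Gal4-UAS luciferase output in stably transfected Drosophila Schneider cells, with compound added 1 hr before 700 uM copper sulfate induction and a 20 hr ambient-temperature incubation.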
Gal4-VP16 FLuc = VP16 counterscreen qHTS for inhibitors of ROR gamma transcriptional activity; Potency, µM (highest dose often 53.6 µM), hits mostly inhibitors; actives 3.5% (n = 310,000); Drosophila S2 Gal4-VP16 UAS-luciferase, luminescence, 20 h; AID 2546, 2010;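 note: Gal4-VP16 expression switched on by copper sulfate through the metallothionein promoter; nearly all actives have a fitted effect of over 50% in size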
MCF10A rerep = A quantitative high throughput screen for small molecules that induce DNA re-replication in MCF 10a normal breast cells; MCF 10A DNA re-replication, Hoechst nuclear intensity, 48 h; Potency, µM (doses to about 46.1 µM), actives largely listed as activators; actives 2.9% (n = 350,000); AID 624296, 2012; note: nearly all actives have a fitted effect of over 50% in size
ELG1 DNA repair = qHTS screen for small molecules that inhibit ELG1-dependent DNA repair in human embryonic kidney (HEK293T) cells expressing luciferase-tagged ELG1; HEK293T ELG1-luciferase reporter, luminescence, 16 h; DNA damage induced by 5-fluorouridine; Potency, µM (series often up to 46.1 µM), hits mostly inhibitors; actives 2.3% (n = 330,000); AID 504467, 2011; note: nearly all actives have a fitted effect of over 55% in size
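Reporter activity after DNA damage by 5-fluorouridine is monitored. Compound-treated cells incubate 16 hr at 37 °C, then ONE-Glo is added for 30 min before luminescence reading.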
Of the large screens only hits and unclear results are named; the others gave an inactive call. Calls come from the whole dose curve; as a rule, active = well fitted curve in the direction sought with a large enough effect; inconclusive = small, poorly fitted or top-dose-only effect, or another doubt; inactive = no such curve, though single readings can be large; an effect the other way counts as inactive or inconclusive.

O=C(Cc1cccc2ccccc12)N/N=C/c1ccc(Sc2cccc3cccnc23)o1	RORgamma inh inconclusive, Gal4-VP16 FLuc inconclusive, ELG1 DNA repair 16µM (no result: SW480 rerep, MCF10A rerep)
CCCCN(C(=S)Nc1cccc(C)c1C)c1c(N)n(CCC)c(=O)[nH]c1=O	none
COc1ccccc1CN(C)CC(=O)Nc1ccc(Cl)cc1F	MCF10A rerep 1.2µM, ELG1 DNA repair inconclusive
COc1ccc(C(=O)N2CCN(c3ccc(C)cc3)CC2)cc1OC	none
Cc1cc(C(=O)Nc2cccc(C(=O)O)c2)oc1C	RORgamma inh 6.3µM, Gal4-VP16 FLuc inconclusive, ELG1 DNA repair inconclusive
CN1c2ccccc2-c2nc3ccccc3n2C1c1ccccn1 (stereo not given)	RORgamma inh 4µM, Gal4-VP16 FLuc inconclusive, MCF10A rerep inconclusive
CN(C)CCN=Cc1c(O)n(-c2ccc(S(=O)(=O)N3CCOCC3)cc2)c(=O)c2ccccc12	SW480 rerep 18µM (no result: RORgamma inh, Gal4-VP16 FLuc)
CN1CCN(c2ccc(Cl)cc2NC(=O)c2ccc(S(=O)(=O)N(C)C)cc2)CC1	SW480 rerep 11µM, RORgamma inh inconclusive
CCOC(=O)CN1C(=O)C(=O)N(Cc2ccccc2F)C1=O	ELG1 DNA repair inconclusive
CC(=O)c1sc(Nc2cccc3ccccc23)nc1C	MCF10A rerep inconclusive (no result: RORgamma inh, Gal4-VP16 FLuc, ELG1 DNA repair)
O=C1C(=C(I)I)c2ccccc2-c2ccccc21	SW480 rerep 5.8µM, MCF10A rerep inconclusive (no result: RORgamma inh, Gal4-VP16 FLuc, ELG1 DNA repair)
Cc1ccc(NC(=O)CCC(=O)N/N=C/C=C/c2ccccc2)cc1	none
COc1ccc(-c2csc3ncnc(N4CCN(c5ccccc5Cl)CC4)c23)cc1	SW480 rerep inconclusive, MCF10A rerep 18µM, ELG1 DNA repair 13µM
Cc1ccc(C(=O)O)cc1-c1ccc(/C=C2\SC(=O)N(CC(=O)Nc3ccccc3)C2=O)o1	MCF10A rerep 23µM
Cc1ccccc1NC(=O)CN1C(=O)S/C(=C\c2ccc(-c3cc(C(=O)O)ccc3C)o2)C1=O	MCF10A rerep inconclusive
CCOc1ccc(/C=N/NC(=O)c2nnn(-c3nonc3N)c2CN(C)C2CCCCC2)cc1	none
Cc1ccc(-c2nc3ccccc3s2)cc1NC(=S)NC(=O)/C=C/c1ccco1	SW480 rerep inconclusive, RORgamma inh 4µM, Gal4-VP16 FLuc 10µM
CCc1ccc(CSc2nccn2-c2ccccc2)cc1	RORgamma inh 8.9µM, MCF10A rerep inconclusive
O=C(Nc1ccc2ccccc2c1)c1ccc(Cl)cc1	RORgamma inh inconclusive, Gal4-VP16 FLuc inconclusive, ELG1 DNA repair inconclusive
O=C(O)c1ccc(S(=O)(=O)/N=C2\C=C(Nc3ccccc3F)C(=O)c3ccccc32)cc1	SW480 rerep 6.5µM, RORgamma inh inconclusive, Gal4-VP16 FLuc inconclusive, MCF10A rerep 1.5µM, ELG1 DNA repair inconclusive
O=C(CCCC(=O)c1ccccc1)NCCc1ccccc1F	none
C=CCOC(=O)C1=C(C)NC(SC)=C(C#N)C1c1ccc(OCC)cc1 (stereo not given)	MCF10A rerep inconclusive
COc1ccc(Cl)cc1NC(=S)Nc1ccccc1F	RORgamma inh inconclusive, Gal4-VP16 FLuc inconclusive
CC1(c2ccccc2)NC(=O)N(CC(=O)Nc2cc3c(cc2Br)OCCO3)C1=O (stereo not given)	none (no result: RORgamma inh, Gal4-VP16 FLuc)
O=C(Nc1cccc(S(=O)(=O)N2CCCC2)c1)c1cc(-c2ccccn2)nc2ccccc12	ELG1 DNA repair inconclusive
O=C(CSc1nnnn1-c1ccccc1)CSc1nnnn1-c1ccccc1	ELG1 DNA repair inconclusive
COc1ccc(/C=N/n2c(-c3ccc(C)cc3)n[nH]c2=S)cc1OC	RORgamma inh 3.2µM
S=C(NCc1ccco1)N1CCN(c2ccccn2)CC1	none
COCCn1c(C)cc(C(=O)COC(=O)c2ccc(Cl)c(S(N)(=O)=O)c2)c1C	ELG1 DNA repair inconclusive (no result: RORgamma inh, Gal4-VP16 FLuc)
CCNC(=S)Nc1ccc(Cl)c(C(F)(F)F)c1	SW480 rerep inconclusive, RORgamma inh inconclusive, Gal4-VP16 FLuc inconclusive, MCF10A rerep inconclusive
O=C(CN(C(=O)c1csnn1)c1ccccc1C(F)(F)F)NC1CCCCC1	none
COc1cc(/C=C/c2[nH]c(=O)[nH]c(=O)c2[N+](=O)[O-])ccc1OCCC(C)C	SW480 rerep inconclusive, MCF10A rerep inconclusive
CCOCCCNC(=S)N1CCCN(c2nc3cc(C)c(C)cc3cc2C#N)CC1	SW480 rerep inconclusive, MCF10A rerep inconclusive, ELG1 DNA repair inconclusive
Cc1nn(-c2ccccc2)c(N2CCCC2)c1/C=N/Nc1ccc(S(N)(=O)=O)cc1[N+](=O)[O-]	Gal4-VP16 FLuc inconclusive, ELG1 DNA repair inconclusive
CCCCOc1ccc(NC(=S)Nc2cc(C)nc(SCCCC)n2)cc1	RORgamma inh 1.4µM, Gal4-VP16 FLuc 1µM
Cc1c(C(=O)N2CCN(CC(=O)Nc3ccccc3Cl)CC2)oc2ccc(Br)cc12	MCF10A rerep 23µM (no result: RORgamma inh, Gal4-VP16 FLuc)
O=C(NCc1cc([N+](=O)[O-])ccc1O)c1cccnc1Sc1ccccc1Cl	RORgamma inh 3.5µM, Gal4-VP16 FLuc 2.8µM
O=C(Nc1ccc(CN2CCOCC2)cc1)c1ccc(-c2cc(Cl)ccc2Cl)o1	SW480 rerep inconclusive, MCF10A rerep inconclusive, ELG1 DNA repair 23µM
O=C(CN1C(=O)NC2(CCc3ccccc32)C1=O)NCC(=O)Nc1ccc(F)cc1 (stereo not given)	none (no result: RORgamma inh, Gal4-VP16 FLuc)
CC(C)(C)C(O)CN1CCCC1 (stereo not given)	none
COC(=O)c1ccc2c(c1)C(=O)/C(=C/c1ccc(C)cc1)O2	ELG1 DNA repair inconclusive
COC(=O)C(C)Sc1nc2c(cnn2-c2ccc(Cl)cc2)c(=O)[nH]1 (stereo not given)	none
Cc1n[nH]c(C)c1Cc1c(F)cccc1Cl	RORgamma inh 16µM
